From the supplement of paper PMC5499739
In all, about 16,000 sequences were measured (“Z-score”: median about -0.37, highest 2% from about 3.2 on). The full list was thinned out, with the highest values kept by preference.

System: RBM10 RRM1-ZnF (GST-tagged construct)
Assay: RNAcompete 7-mer binding Z-score; higher = stronger binding preference
In short: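 A designed pool of 241 399 RNAs, each up to 41 nt and transcribed from microarray-derived DNA templates, was used at 1.5 nmol with 20 pmol of GST-tagged RBM10 constructs. The mixture, in 1 ml Hepes pH 7.8 buffer with KCl, NaCl, glycerol, DTT, BSA and glutathione Sepharose beads, was held 30 min at 4°C and then washed four times for 2 min at 4°C. Bound RNA was read out by microarray hybridisation, and enrichment of each heptamer motif was scored as a one-sided Z-score over the probes carrying it.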

Row | Sequence | RNAcompete 7-mer binding Z-score
1 | GGUUGAG | 3.3
2 | GGAUGGC | 2.58
3 | GUUUGUG | 0.865
4 | GAGCUGA | 0.417
5 | UGGUGGC | 1.8
6 | GGGAACA | 2.67
7 | GGGUUGG | 4.64
8 | UGAGGGG | 3.64
9 | UGUAGGA | 1.7
10 | CAGAGGU | 1.25
11 | CUUCGGC | -0.759
12 | GCUGAAG | 0.699
13 | UCGCAAU | -0.545
14 | AGGGAAG | 4.53
15 | CAAUGGG | 2.34
16 | UUGGGGU | 3.27
17 | AUGGAGA | 2.62
18 | GAGGGGA | 3.62
19 | GGGAUGC | 3.06
20 | CGUUUGG | 0.296
21 | GACCCCU | -0.704
22 | AAUGGGG | 4.2
23 | GGGAAGU | 3
24 | CAGUAUU | -0.646
25 | CCCUGGA | -0.123

Row | Sequence | RNAcompete 7-mer binding Z-score
26 | UAAUGGA | 1.93
27 | CGGGUAA | 1.89
28 | AGUGGGC | 2.67
29 | GAGGCCG | 0.0723
30 | CACUAGC | -0.633
31 | GGGGCAG | 3.4
32 | GAUAUGG | 3.3
33 | GGGAAGA | 3.86
34 | CGGUAGG | 1.82
35 | GGAAGGA | 4.79
36 | GAGAAGG | 4.53
37 | GUCGGCU | -0.0252
38 | GGAGUGA | 2.38
39 | CGGAUGG | 2.38
40 | AGGUGUU | 0.988
41 | GUGGCGG | 3.26
42 | UCGAAGC | -0.36
43 | GUCUCAU | -0.642
44 | AAGGAAA | 3.36
45 | CGGCUUG | -0.324
46 | CGGGAGA | 1.24
47 | CUGCGGA | 0.199
48 | AUGGGAU | 3.45
49 | AUGGUGC | 1.03
50 | UGUACUA | -0.415

Row | Sequence | RNAcompete 7-mer binding Z-score
51 | GGAUUGG | 3.79
52 | AGCGGGG | 4.14
53 | CGUGGGG | 3.65
54 | AAUUCAG | -0.496
55 | UUUUCAU | -0.727
56 | AUGGAUU | 1.71
57 | CACGUGG | 0.566
58 | GAGGUGA | 2.56
59 | UCGUCAA | -0.594
60 | CAGGGGG | 2.94
61 | GGAUGAG | 3.4
62 | CUCACUU | -0.925
63 | GCGGGUG | 3.17
64 | GAUGGGA | 3.76
65 | CGUGGGC | 1.85
66 | UAUUGGC | -0.201
67 | UGGCGGA | 1.83
68 | CAUCUCA | -0.798
69 | ACAGGGA | 3
70 | CCUGCGG | 0.27
71 | CGUGAUC | -0.704
72 | ACGGGGC | 2.26
73 | GAGGAAG | 3.26
74 | AUGACGG | 1.39
75 | AUGGGGU | 3.92

Row | Sequence | RNAcompete 7-mer binding Z-score
76 | UCGUGGG | 2.53
77 | AGGCAGG | 1.8
78 | AGGGUAU | 3.69
79 | UGUGUGG | 1.89
80 | AGUGCCG | -0.11
81 | CCUGAUC | -0.792
82 | UGGGCCU | 0.335
83 | GGUGGAA | 3.81
84 | UGGGGAA | 3.66
85 | GAAGGGU | 4.19
86 | CGAGGUA | 1.57
87 | CAUUUAC | -0.85
88 | UGUACAC | -0.24
89 | GUGGGCC | 1.46
90 | UGCGACA | -0.145
91 | GGUGAGA | 2.57
92 | UAGGAAA | 1.47
93 | AUGAGGC | 0.969
94 | GCGAGGG | 3.54
95 | UUAUACA | -0.542
96 | ACCAGCC | -0.672
97 | CCGGGUG | 1.47
98 | CGGGUAU | 1.59
99 | GGGGUAC | 2.57
100 | AACAACC | -0.72

Row | Sequence | RNAcompete 7-mer binding Z-score
101 | GGGGGGG | 3.4
102 | AAGUGGA | 3.31
103 | AAAGGGA | 4.42
104 | CAAAACG | -0.119
105 | GGUAGCC | 0.784
106 | UGGAGGU | 2.84
107 | AAGGGGG | 4.31
108 | AUGGGAG | 3.64
109 | GAUUGGG | 3.62
110 | CACGGGG | 2.66
111 | AAUUUGA | -0.399
112 | GAUGGGG | 4.43
113 | UGUUCUC | -0.746
114 | GCUGGGU | 2.3
115 | CGGGAAU | 1.68
116 | AGGAUCC | -0.34
117 | UUAUGAU | -0.353
118 | GUGAGGC | 1.53
119 | CAGGAAA | 0.94
120 | UAGCGGC | -0.132
121 | AGAGGGG | 2.11
122 | UAAGGAA | 1.64
123 | UCCAUUA | -0.75
124 | AAGACUC | -0.561
125 | CUGGCGG | 0.508

Row | Sequence | RNAcompete 7-mer binding Z-score
126 | CCGACGC | -0.477
127 | CAAAGGU | 1.15
128 | AGGUGUA | 1.74
129 | GGCGGGU | 2.9
130 | CAUAAGA | -0.513
131 | AGUCAGU | 0.0105
132 | AAAAGGG | 3.8
133 | CCCUUCA | -0.776
134 | GUGGGCA | 3.06
135 | AUGGACG | 2.69
136 | UGGGGCG | 2.54
137 | UAGCGAU | -0.194
138 | GAGGGGC | 2.44
139 | GGAGAAG | 3.36
140 | UUUUCUU | -0.772
141 | UGUCGUA | -0.311
142 | GGGUAUC | 2.04
143 | AGGAAGG | 4.31
144 | AAAAAGG | 2
145 | GCGGUGA | 1.2
146 | GGGGUGG | 4.71
147 | GGUAUGA | 2.19
148 | UGUGGUG | 1.84
149 | UAGUCGA | -0.191
150 | GGGAAUG | 3.93

Row | Sequence | RNAcompete 7-mer binding Z-score
151 | UUGGGAG | 2.68
152 | GGGGAGU | 2.84
153 | GGGAAUU | 2.4
154 | UACGUGU | -0.318
155 | UCGGGGC | 1.65
156 | CAGGGGA | 2.99
157 | CAAUUAA | -0.633
158 | CGUUGAG | -0.0512
159 | CUGUCGG | -0.305
160 | UGAACAC | -0.347
161 | GUACUGA | 0.0138
162 | AUGGAAG | 3.6
163 | AAACACC | -0.6
164 | UGGAUAU | 1.17
165 | AUGGCAU | 0.514
166 | UGGGUCU | 1.12
167 | UAGGAAG | 1.72
168 | AGGAUAG | 2.16
169 | AGUUGCU | -0.334
170 | ACACUUG | -0.535
171 | AGGGAUC | 1.02
172 | GGGAGUG | 3.73
173 | GAUCAGA | 0.316
174 | ACGCUCG | -0.636
175 | GGAAGGC | 2.63

Row | Sequence | RNAcompete 7-mer binding Z-score
176 | GAAAGUU | 0.225
177 | GGAGGAU | 2.46
178 | UGGCUAG | 0.391
179 | AUCCGAU | -0.717
180 | UGGUUGA | 2.02
181 | CCGAAUU | -0.815
182 | UGGAUUC | -0.0414
183 | CGUAGGG | 1.94
184 | CCUCCUC | -0.542
185 | AUCCGGU | -0.227
186 | UUAGAGG | 1.31
187 | CAGGGUG | 3.21
188 | GGUAGGU | 3.31
189 | UCACUUC | -0.824
190 | GCCCAUA | -0.805
191 | AGAAGCU | -0.48
192 | ACUAGGG | 2.03
193 | UAGGGGU | 3.9
194 | GCUGGGA | 2.03
195 | CUCAGGU | -0.0447
196 | AGAUAGG | 2.44
197 | UCUGCAG | -0.629
198 | AGAAUCC | -0.785
199 | UCCGGCG | -0.275
200 | AGGAACU | -0.0155

Row | Sequence | RNAcompete 7-mer binding Z-score
201 | GGUGGAU | 2.75
202 | CUAUUGC | -0.714
203 | UGUGGAG | 2.62
204 | CAGUGAG | 0.706
205 | GGAAAAA | 1.86
206 | CUAGGGG | 2.46
207 | AGGGUUU | 2.56
208 | AGGGUGU | 3.11
209 | CACCCUC | -0.578
210 | CUGGGUG | 1.83
211 | GUUCGGC | -0.0869
212 | UGGGCAG | 2
213 | UUGGUGG | 2.48
214 | GGGAACG | 3.67
215 | CAGGGAU | 2.36
216 | CCUGAGG | 0.339
217 | UAACUAU | -0.617
218 | UGCGGGA | 1.87
219 | GUAGUCA | 0.157
220 | AUUGAGG | 1.63
